PubChem BioAssay

Columns and labels:
[1] = tested on: Human papillomavirus type 1a protein E7 (residues 44-93); assay: small molecules binding HPV E7 44-93 – biochemical, small-molecule microarray, residues 44-93, 635 nm fluorescence, primary screen (AID 1108); settings: fluorescence 635 nm, higher = more signal;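 note: E7 fragment applied at 1 µg/mL in TBST for 1 h at 4 C; score combines spot fluorescence with its signal to noise ratio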
[2] = hepatitis C replication reporter changes, two-sided – Huh7 cells, luciferase reporter, HCV replication inhibitor project, primary screen (AID 1109); settings: Huh7 HCV replicon luciferase reporter, 48 h; higher = more signal;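 note: huh7 hepatoma cells harbouring a luciferase neomycin HCV replicon reporter; luciferase luminescence as measure of HCV replicon replication; test concentration not given here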
[3] = target: Left-right determination factor 2 (Homo sapiens) (UniProt O00292); assay: small molecules binding LEFTY2 protein – biochemical, small-molecule microarray, 635 nm fluorescence scan, primary screen (AID 1110); settings: higher = more signal
[4] = target: Calmodulin-1 (Homo sapiens) (UniProt P0DP23); assay: small molecules binding calmodulin-1 with EGTA – biochemical, small-molecule microarray, Cy5-labelled CALM1, profiling panel (AID 1111); settings: Cy5-CALM1 binding fluorescence, higher = more signal;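 note: labelled calmodulin applied in Tris saline Tween buffer holding calcium plus EGTA and DTT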
[5] = target: Calmodulin-1 (Homo sapiens) (UniProt P0DP23); assay: small molecules binding Ca-loaded calmodulin-1 – biochemical, small-molecule microarray, Cy5-labelled CALM1, plus calcium, artefact control for SMM control-protein annotation, profiling panel (AID 1112); settings: Cy5-CALM1 binding fluorescence, higher = more signal;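 note: score merges spot fluorescence with signal to noise from triplicate slides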
[6] = probe aWnt5a binding to arrayed compounds – biochemical, biotinylated probe, 635/667 nm fluorescence, primary screen (AID 1113); settings: small-molecule microarray, higher = more signal;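 note: score merges 667 nm fluorescence intensity with signal-to-noise per printed feature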
[7] = probe aShh binding to arrayed compounds – biochemical, biotinylated probe, 635/667 nm fluorescence, primary screen (AID 1114); settings: small-molecule microarray, higher = more signal;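 note: probe is biotin-labelled aShh protein from a stem cell growth factor screen; measures binding of labelled protein to compounds printed on the slide; score merges feature fluorescence at 667 nm with signal-to-noise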
[8] = probe aNog binding to arrayed compounds – biochemical, biotinylated probe, 635/667 nm fluorescence, primary screen (AID 1115); settings: small-molecule microarray, higher = more signal;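 note: probe is biotinylated aNog protein used at 0.15 µg/mL for 1 h at 4 C; z-score combines 667 nm fluorescence of each spot with its signal to noise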
[9] = target: Torsin-1A-interacting protein 1 (Homo sapiens) (UniProt Q5JTV8); assay: compound microarray binding of lysate hLAP1 – cell lysate, small-molecule microarray, COS7 lysate, 635/667 nm fluorescence, primary screen (AID 1116); settings: 635 nm fluorescence, higher = more signal
[10] = target: Alpha-bungarotoxin (Bungarus multicinctus) (UniProt P60615); assay: compounds binding labelled alpha-BTX control protein – biochemical, small-molecule microarray, Alexa647 label, 635/667 nm fluorescence, artefact control for SMM control protein annotation, profiling panel (AID 1117); settings: alpha-BTX-A647 binding fluorescence, higher = more signal
Sequence of Alpha-bungarotoxin (Bungarus multicinctus) (P60615 whole entry, looked up): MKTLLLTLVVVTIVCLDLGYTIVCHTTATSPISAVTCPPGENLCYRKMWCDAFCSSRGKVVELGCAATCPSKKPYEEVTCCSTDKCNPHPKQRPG

Sequence of Torsin-1A-interacting protein 1 (Homo sapiens) (Q5JTV8 whole entry, looked up): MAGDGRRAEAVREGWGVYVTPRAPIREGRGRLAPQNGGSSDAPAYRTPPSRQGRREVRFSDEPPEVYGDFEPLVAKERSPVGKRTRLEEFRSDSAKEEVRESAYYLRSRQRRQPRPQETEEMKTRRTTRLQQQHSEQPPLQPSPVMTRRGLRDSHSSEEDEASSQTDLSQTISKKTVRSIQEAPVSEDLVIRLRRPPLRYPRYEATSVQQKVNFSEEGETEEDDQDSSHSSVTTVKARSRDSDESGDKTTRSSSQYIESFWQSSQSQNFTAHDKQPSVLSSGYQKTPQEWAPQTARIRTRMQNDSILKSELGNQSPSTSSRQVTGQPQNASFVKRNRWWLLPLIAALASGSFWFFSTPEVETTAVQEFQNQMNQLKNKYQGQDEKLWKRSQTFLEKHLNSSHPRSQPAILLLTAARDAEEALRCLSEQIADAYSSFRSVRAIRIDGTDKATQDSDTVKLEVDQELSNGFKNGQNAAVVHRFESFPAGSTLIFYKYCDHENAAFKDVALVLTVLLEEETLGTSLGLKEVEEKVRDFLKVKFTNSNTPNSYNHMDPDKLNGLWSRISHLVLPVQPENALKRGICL
Sequence of Left-right determination factor 2 (Homo sapiens) (O00292 whole entry, looked up): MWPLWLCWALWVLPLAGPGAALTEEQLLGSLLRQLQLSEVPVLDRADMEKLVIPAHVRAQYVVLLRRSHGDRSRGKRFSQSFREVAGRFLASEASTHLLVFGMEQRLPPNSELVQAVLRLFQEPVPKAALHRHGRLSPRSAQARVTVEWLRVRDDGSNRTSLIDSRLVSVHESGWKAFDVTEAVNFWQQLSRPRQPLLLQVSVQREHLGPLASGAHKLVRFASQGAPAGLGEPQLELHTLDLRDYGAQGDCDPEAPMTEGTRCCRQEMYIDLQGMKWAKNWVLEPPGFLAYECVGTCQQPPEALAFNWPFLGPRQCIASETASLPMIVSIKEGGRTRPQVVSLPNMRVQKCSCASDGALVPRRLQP

Question: For `COC(=O)c1c(CC[C@@H](CO)NC(=O)N[C@@H](Cc2ccccc2)Cn2cc(-c3cncn3C)nn2)oc(C(C)=O)c1C(=O)OC`, which composite z-score [1] is on record?
Answer: 1.47

Question: And the z-score [2]?
Answer: -0.594

Question: And the composite z-score [3]?
Answer: -0.338

Question: And the composite z-score [4]?
Answer: 0.162

Question: And the composite z-score [5]?
Answer: -0.329

Question: What about the composite z-score [6] of the same compound?
Answer: -0.124

Question: And the composite z-score [7]?
Answer: -0.0866

Question: What about the composite z-score [8] of the same compound?
Answer: -0.394

Question: What about the composite z-score [9] of the same compound?
Answer: 1.62

Question: And the composite z-score [10]?
Answer: 0.581

Question: Which results are given for `CC(=O)c1ccc(C(O)C2C=CC3C(=O)N(C)C(=O)C3N2NC(=O)OC(C)(C)C)cc1` (stereo not given)?
Answer: composite z-score [1]: 0.955; z-score [2]: -0.859; composite z-score [3]: 0.237; composite z-score [4]: 2.2; composite z-score [5]: 1.19; composite z-score [6]: 0.0279; composite z-score [7]: 0.207; composite z-score [8]: 1.7; composite z-score [9]: 0.486; composite z-score [10]: 2.12

Question: Which composite z-score [1] does the source give for `CC(C)(C)N1CC=CC23O[C@@H]4/C=C\CCCOC(=O)C4[C@H]2C(=O)N(CCCCCCO)[C@@H]3C1=O` (stereo not given in full) here?
Answer: -0.802

Question: And the z-score [2]?
Answer: -0.762

Question: What about the composite z-score [3] of the same compound?
Answer: -1.03

Question: And the composite z-score [4]?
Answer: -0.558

Question: And the composite z-score [5]?
Answer: 0.337

Question: And the composite z-score [6]?
Answer: -0.0873

Question: What about the composite z-score [7] of the same compound?
Answer: 0.0952

Question: What about the composite z-score [8] of the same compound?
Answer: 0.382

Question: And the composite z-score [9]?
Answer: 1.24

Question: What about the composite z-score [10] of the same compound?
Answer: -1.34

Question: Which results are given for `CCCCC(=C=CC[C@@H](O)c1cccc(OCCO)c1)CCO`?
Answer: composite z-score [1]: -0.333; z-score [2]: -0.165; composite z-score [3]: -0.125; composite z-score [4]: -0.494; composite z-score [5]: 0.181; composite z-score [6]: -0.18; composite z-score [7]: 0.0121; composite z-score [8]: -0.405; composite z-score [9]: 0.297; composite z-score [10]: 2.16

Question: What does the source list for `COc1ccc([Si](C)(C)[C@H]2[C@H](CCn3cc([C@H](O)c4ccccc4)nn3)O[C@@]3(C(=O)N(c4ccccc4)c4ccccc43)[C@@H]2C)cc1`?
Answer: composite z-score [1]: 0.323; z-score [2]: -2.91; composite z-score [3]: -0.202; composite z-score [4]: -0.0353; composite z-score [5]: 0.82; composite z-score [6]: -0.1; composite z-score [7]: -0.2; composite z-score [8]: -0.143; composite z-score [9]: -0.179; composite z-score [10]: 0.0509

Question: Which results are given for `COC(=O)[C@@]1(Cc2ccc(OC)cc2)[C@H]2c3cc(C(=O)N(C)C)n(Cc4ccsc4Br)c3C[C@H]2CN1C(=O)c1ccccc1`?
Answer: composite z-score [1]: 0.835; z-score [2]: -0.235; composite z-score [3]: -0.318; composite z-score [4]: 1.01; composite z-score [5]: 0.511; composite z-score [6]: 0.281; composite z-score [7]: 0.696; composite z-score [8]: 1.61; composite z-score [9]: 2.24; composite z-score [10]: 0.177

Question: What does the source list for `CCOC(=O)C1=C(C(=O)OCC)N(S(=O)(=O)CC[Si](C)(C)C)[C@H](c2ccccc2)CC1`?
Answer: composite z-score [1]: 1.3; z-score [2]: -2.8; composite z-score [3]: -0.171; composite z-score [4]: 0.435; composite z-score [5]: 0.161; composite z-score [6]: 0.0307; composite z-score [7]: -0.164; composite z-score [8]: 0.118; composite z-score [9]: 0.356; composite z-score [10]: 1.23

Question: With `CO[C@H]1O[C@H](CO)[C@@H](OC(=O)Nc2ccc(C(F)(F)F)cc2)[C@H](OC(=O)Nc2ccccc2-c2ccccc2)[C@@H]1OC(=O)Nc1ccccc1-c1ccccc1` as the compound, how does the composite z-score [1] read?
Answer: 1.3

Question: And the z-score [2]?
Answer: -2.79

Question: And the composite z-score [3]?
Answer: 0.523

Question: And the composite z-score [4]?
Answer: 2.2

Question: And the composite z-score [5]?
Answer: 0.383

Question: And the composite z-score [6]?
Answer: 0.0181

Question: And the composite z-score [7]?
Answer: 0.199

Question: And the composite z-score [8]?
Answer: 0.977

Question: And the composite z-score [9]?
Answer: 1.47

Question: And the composite z-score [10]?
Answer: 2.18

Question: For `CCOC(=O)C1=CC[C@@H](c2ccccc2)N(S(=O)(=O)c2ccc(C)cc2)[C@H]1C#N`, which composite z-score [1] is on record?
Answer: 0.894

Question: What about the z-score [2] of the same compound?
Answer: -1.76

Question: And the composite z-score [3]?
Answer: 0.116

Question: And the composite z-score [4]?
Answer: 0.906

Question: What about the composite z-score [5] of the same compound?
Answer: 0.658

Question: And the composite z-score [6]?
Answer: 0.0044

Question: And the composite z-score [7]?
Answer: -0.16

Question: And the composite z-score [8]?
Answer: -0.59

Question: What about the composite z-score [9] of the same compound?
Answer: 1.03

Question: And the composite z-score [10]?
Answer: -0.06

Question: Which composite z-score [1] does the source give for `C=C(C(=O)CC[C@@H](OC(C)=O)c1cccc(OCCO)c1)C(C)C` here?
Answer: 0.974

Question: What about the z-score [2] of the same compound?
Answer: -3.23

Question: What about the composite z-score [3] of the same compound?
Answer: -0.865

Question: And the composite z-score [4]?
Answer: -0.35

Question: And the composite z-score [5]?
Answer: -0.94

Question: And the composite z-score [6]?
Answer: -0.0276

Question: And the composite z-score [7]?
Answer: -0.223

Question: And the composite z-score [8]?
Answer: -0.0863

Question: What about the composite z-score [9] of the same compound?
Answer: 0.847

Question: What about the composite z-score [10] of the same compound?
Answer: 0.221

Question: For `CC(C)[C@@H](C(=O)O)n1cc(-c2ccccc2)nn1`, which composite z-score [1] is on record?
Answer: 0.972

Question: What about the z-score [2] of the same compound?
Answer: 0.281

Question: And the composite z-score [3]?
Answer: 0.396

Question: And the composite z-score [4]?
Answer: 0.913

Question: What about the composite z-score [5] of the same compound?
Answer: 0.957

Question: And the composite z-score [6]?
Answer: 0.0145

Question: What about the composite z-score [7] of the same compound?
Answer: 0.227

Question: What about the composite z-score [8] of the same compound?
Answer: -0.0238

Question: And the composite z-score [9]?
Answer: 0.941

Question: What about the composite z-score [10] of the same compound?
Answer: 1.03

Question: For `O=C1c2ccccc2[C@@]2(Cc3ccccc3N(Cc3ccccc3)C2=O)[C@H](c2ccc(CO)cc2)N1Cc1ccccc1`, which composite z-score [1] is on record?
Answer: 0.145

Question: And the z-score [2]?
Answer: -0.173

Question: And the composite z-score [3]?
Answer: -1.09

Question: And the composite z-score [4]?
Answer: -0.73

Question: And the composite z-score [5]?
Answer: 0.242

Question: What about the composite z-score [6] of the same compound?
Answer: -0.236

Question: What about the composite z-score [7] of the same compound?
Answer: -0.153

Question: And the composite z-score [8]?
Answer: -0.36

Question: And the composite z-score [9]?
Answer: -0.516

Question: What about the composite z-score [10] of the same compound?
Answer: -0.114

Question: Which composite z-score [1] does the source give for `C=CCC(OC(C)=O)[C@@H]1[C@@H](N(Cc2ccc(-c3cccc(C(F)(F)F)c3)o2)C(=O)c2cccc3ccccc23)c2cc(OCCCO)ccc2N1C(=O)c1ccc2ccccc2n1` (stereo not given in full) here?
Answer: -0.193

Question: What about the z-score [2] of the same compound?
Answer: 0.66

Question: And the composite z-score [3]?
Answer: -0.309

Question: And the composite z-score [4]?
Answer: -0.484

Question: And the composite z-score [5]?
Answer: -0.108

Question: And the composite z-score [6]?
Answer: -0.0459

Question: What about the composite z-score [7] of the same compound?
Answer: 0.227

Question: And the composite z-score [8]?
Answer: 0.169

Question: What about the composite z-score [9] of the same compound?
Answer: 0.406

Question: What about the composite z-score [10] of the same compound?
Answer: -0.482
